A selection: hits, their analogues and other compounds. The true share with any hit is near 5.6%.
PHOSPHO1 block: blocks human PHOSPHO1 phosphatase activity; Q8TCT1; recombinant PHOSPHO1, absorbance phosphatase assay; inhibition, % at 13.3 µM; 290,000 tested, 1.1% active; AID 1565; in the data active = inhibition above about 60%
Target sequence (Q8TCT1 whole entry, looked up): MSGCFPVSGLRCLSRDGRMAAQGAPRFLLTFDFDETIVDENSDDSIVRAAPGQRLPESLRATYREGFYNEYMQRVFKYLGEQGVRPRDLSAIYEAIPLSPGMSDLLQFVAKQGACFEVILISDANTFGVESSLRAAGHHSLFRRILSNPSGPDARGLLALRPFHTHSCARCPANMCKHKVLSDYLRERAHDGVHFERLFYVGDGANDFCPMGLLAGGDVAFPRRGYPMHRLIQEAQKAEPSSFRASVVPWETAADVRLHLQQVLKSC
PfGluPho inh: PfG6PD (Plasmodium falciparum) enzyme inhibition; PfGluPho enzyme, NADPH resazurin-diaphorase fluorescence; inhibition, % at 20 µM; 350,000 tested, 0.78% active;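 active = inhibition reaching at least a set limit at 20 µM in the primary screen, cut at about 59% in these data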;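 note: 0% = DMSO wells with substrate and 100% = DMSO wells lacking glucose-6-phosphate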
ALR H2O2 inh: blocks human ALR sulfhydryl oxidase activity | P55789 | inhibition, % (test concentration not listed) | AID 485317 | purified ALR, DTT oxidation, H2O2 HRP-luminol luminescence | 290,000 tested, 3.8% active;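 active = mean replicate inhibition above about 79%, with every replicate also reaching it, limit read from the data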
Target sequence (P55789 whole entry, looked up): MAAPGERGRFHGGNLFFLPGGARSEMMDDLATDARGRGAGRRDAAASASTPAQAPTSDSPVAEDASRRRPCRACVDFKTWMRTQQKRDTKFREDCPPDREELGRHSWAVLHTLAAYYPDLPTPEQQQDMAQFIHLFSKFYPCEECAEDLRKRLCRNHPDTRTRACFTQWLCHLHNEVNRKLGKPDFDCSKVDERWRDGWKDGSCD
H9c2 protect: modulators protecting cardiomyocytes from myocardial damage. H9c2 cardiomyocytes, H2O2 injury protection, ATPLite, 2 h. protection from H2O2 cell death, % at 20 µM. 360,000 tested, 0.63% active;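 active = compounds giving at least 50% protection of heart cells from peroxide-induced death in the single-dose screen, raw or plate-pattern-corrected value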;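 note: 0% = DMSO wells with peroxide and 100% = DMSO wells without peroxide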
PfM18AAP inh: blocks P. falciparum M18 aspartyl aminopeptidase | recombinant PfM18AAP, H-Glu-NHMec fluorogenic cleavage | inhibition, % at 7.35 µM | 290,000 tested, 1.2% active | AID 1822;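 active = inhibition above the campaign mean inhibition over all tested compounds plus 3 SD, cut at about 28% in these data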;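 note: 0% = plate median of test compound wells and 100% = 2 mM ZnCl2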
* marks the source's active call; other numbers are inactive results; / = not tested or not shown.

SMILES	PHOSPHO1 block	PfGluPho inh	ALR H2O2 inh	H9c2 protect	PfM18AAP inh
CCOC(=O)C(C)N1C(=O)S/C(=C/c2ccc3c(c2)n(C)c(=O)n3C)C1=O (stereo unspecified)	18	9	-2	11	-3
CCSCCOC(=O)C1=C(C)NC2=C(C(=O)CCC2)C1c1coc2ccccc2c1=O (stereo unspecified)	63*	-9	-1	17	6
Cc1cccc(CSc2ccc(S(=O)(=O)N3CCCC3)cn2)c1	/	6	-3	-8	/
CCCn1nc(C(=O)OCC(=O)c2ccccc2)c2ccccc2c1=O	9	-7	-2	8	6
O=C(Nc1ccccc1O)c1cc(S(=O)(=O)N2CCOCC2)c(Cl)cc1Cl	-2	7	90*	1	10
COCCNC(=O)c1ccc(N2CC3CC(C2)c2cccc(=O)n2C3)c(NC(=O)c2ccccc2Br)c1 (stereo unspecified)	/	21	/	5	/
C=CCN1CCc2c(cc(O)c(O)c2Br)[C@@H](c2ccccc2)C1	/	10	99*	60*	/
CC(=O)Nc1nc2cc3c(cc2s1)OCCO3	10	3	-11	-19	5
O=C(CSc1nncc2ccccc12)Nc1ccccc1	22	-6	99*	6	-7
COc1ccc(-c2csc(Nc3ccccc3)[n+]2Cc2ccccc2)cc1	-8	21	/	-15	5
CCc1ccc(C2C(C#N)=C(N)N(N(C)C)C3=C2C(=O)CCC3)cc1 (stereo unspecified)	24	2	-47	0	12
O=C(NCCCCc1ccccc1)Nc1ccc(F)cc1F	42	0	1	0	-2
Nc1nc(CN2CCN(Cc3ccccc3)CC2)nc(Nc2ccccc2)n1	8	-13	-1	7	-1
Cc1cccc(-c2nc3sc(C)cc3c(=O)o2)c1	36	6	97*	-8	2
Cc1nc(SCc2ccc(Cl)c(Cl)c2)ncc1C(=O)O	52	-36	97*	6	-6
CC(C)CN1C=C2C(=O)C(C)(OC(=O)C3CCCC3)C(=O)C=C2C=C1c1ccsc1 (stereo unspecified)	35	44	-12	5	/
O=S(=O)(Nc1ccc(-n2cnnn2)cc1)c1cccc(F)c1	/	-3	/	-4	/
COc1ccc2nc(NNC(=O)C3COc4ccccc4O3)sc2c1 (stereo unspecified)	-4	-35	99*	7	31*
CC(C)COP(=O)(c1ccc(N(C)C)cc1)C(O)c1ccc(N(C)C)cc1 (stereo unspecified)	20	5	98*	-9	-6
CCc1nnc(NC(=O)CCC(=O)N2CCN(Cc3ccc(C)cc3C)CC2)s1	70*	-28	0	1	7
O=C(NCCCN1CCCC1)c1ccc2c(Cl)c3c(nc2c1)CCCC3	-2	11	94*	-2	0
O=C(/C=C/NNC(=O)c1ccccc1)c1ccc(Br)cc1	4	-17	5	59*	-5
Cn1cccc1/C=N/n1cnnc1	-37	-1	-20	4	3
COc1cc2c(cc1OC)C(Cc1ccc(O)c(Oc3ccc(C[C@H]4c5cc(OC)c(OC)cc5CCN4C)cc3)c1)N(C)CC2 (stereo partly specified)	/	/	7	/	/
CCOC(=O)c1c(-c2cccs2)csc1NC(=O)CC(C)C	3	13	8	-12	-3
SMILES	PHOSPHO1 block	PfGluPho inh	ALR H2O2 inh	H9c2 protect	PfM18AAP inh
C#CCSC1=C(C#N)C(c2cccs2)C(C(=O)OCC)=C(C)N1 (stereo unspecified)	-30	17	-6	1	12
N#Cc1c(/N=C/c2ccc(Br)s2)sc2c1CCC2	-8	24	/	-11	-3
Cc1ccc(S(=O)(=O)N2[C@@H](c3ccc(C(C)(C)C)cc3)C(C(=O)O)=CC[C@H]2c2ccc(C(C)C)cc2)cc1	/	-59	/	-31	/
COC(=O)CSc1nc2nc(-c3cccs3)cc(C(F)(F)F)c2c(=O)[nH]1	27	-18	/	12	-4
CCOC(=O)C1=C(O)/C(=C\c2ccc(CNC(=O)C(=O)Nc3ccccc3)o2)N=C1C	83*	4	-6	3	23
Cc1ccc2occ(C3N[C@H](C(=O)O)CS3)c(=O)c2c1 (stereo partly specified)	27	1	99*	2	24
Cn1cnc2cc(NCc3ccc(Cl)cc3)ccc21	36	32	94*	-2	6
NNC(=O)c1cccc(COc2ccc(Br)cc2)c1	1	0	97*	12	-9
CCc1nnc(NC(=O)CSc2ncc(-c3ccccc3)[nH]2)s1	40	0	99*	10	4
COc1ccccc1-n1ccnc(SCC(=O)NCc2ccccc2Cl)c1=O	/	-1	/	0	/
COc1ccc(C(=O)COC(=O)CSCc2c(C)noc2C)cc1OC	-5	0	98*	-2	-4
CCOc1ccc(N2C(=O)C(Cl)=C(N3CCOCC3)C2=O)cc1	14	12	2	2	29*
O=C(Cc1n[nH]c(=O)c2ccccc12)OCC(=O)c1ccc2c(c1)OCCO2	-16	7	-3	66*	-1
Cc1ccc(C(c2c(C)n(C)n(-c3ccccc3)c2=O)c2c(C)n(C)n(-c3ccccc3)c2=O)s1	-26	15	-10	59*	-10
Cc1c(O)ccc(-c2n[nH]c(C(=O)O)c2-c2nc3ccccc3s2)c1O	4	7	17	-1	30*
O=C(N/N=C/c1ccc(O)c(O)c1)C1CC1	/	-21	99*	8	/
O=C(CN1CCNCC1)N1CCOCC1	/	/	/	1	/
Cc1ccccc1Nc1cc2ccccc2c(=O)[nH]1	20	30	-17	-36	1
COc1ccc(N2CCN(C(=O)c3nc4nc(C)cc(C)n4n3)CC2)cc1	20	-13	42	-2	7
COc1ccc(-c2nc(CS(=O)CC(=O)NCCCN3CC(C)CC(C)C3)c(C)o2)cc1OC (stereo unspecified)	-113	6	98*	-4	-5
CNc1c(NS(=O)(=O)c2cc(OC)ccc2OC)c(=O)oc2ccccc12	0	-14	8	28	9
CCNC(=S)/N=C(/Nc1ccccc1)Nc1nc(C)cc(C)n1	20	53	/	24	30*
C/C(=N\Nc1nc2ccccc2[nH]1)c1ccc(C)o1	-3	22	99*	-7	11
O=C(Cn1cnc([N+](=O)[O-])n1)N/N=C/c1ccccc1O	20	-40	-16	64*	10
COc1ccc(C(=O)NCc2nnc(SCC(=O)c3ccc(F)cc3)n2C)cc1OC	/	2	94*	1	/
SMILES	PHOSPHO1 block	PfGluPho inh	ALR H2O2 inh	H9c2 protect	PfM18AAP inh
N#CCCN(C(=O)COC(=O)c1ccc2ccccc2n1)c1ccccc1	/	-9	-4	8	/
O=C(CSc1nnc(CNC(=O)c2c(F)cccc2F)o1)NCc1ccco1	48	-16	-6	2	-4
Cc1nc2ccc(C(=O)N/N=C/c3cc([N+](=O)[O-])ccc3O)cc2[nH]1	23	-13	-6	10	-10
Cc1ccc(NS(=O)(=O)c2cc(C(=O)N(C)C3CCN(C)CC3)ccc2Cl)cc1Cl	/	-7	-4	17	/
Cn1ccnc1C1CCCCN1Cc1nc(-c2ccc(Cl)cc2)no1 (stereo unspecified)	-10	4	-11	-3	0
CC(C)(C)c1cc(CCC(=O)NNC(=S)NC(=O)c2ccccc2)cc(C(C)(C)C)c1O	5	5	22	8	29*
Cc1nnc(SCC(=O)c2cc(C)n(C3CC3)c2C)s1	105*	32	55	-5	7

Screening results from PubChem.
